Source: PubChem BioAssay (several laboratories)
Only a selection was taken, and hits are over-represented in it overall.
AMPAR-TARP mod: modulators of GluA2-stargazin AMPA receptor complexes, primary screen, cell-based, membrane potential dye. HEK293 GluA2+stargazin, membrane potential dye (FDSS), glutamate EC50; hits were called plate by plate, in both directions. AID 1259245, 2017. calls only at 30 µM. Voltage-dependent calcium channel gamma-2 subunit (Mus musculus) + Glutamate receptor 2 …. hit rate 3.5% among 40,000;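 active = any of four per-well response measures lying three or more SD from its plate-wide compound average, in either direction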
GIRK2 activator: activators of NPY4-receptor-primed GIRK2 channels, summary, cell-based, HEK293, thallium flux | G protein-activated inward rectifier potassium channel 2 (Homo sapiens), P48051 | HEK293 GIRK2/NPY4 cells, thallium flux fluorescence | activation (% efficacy), % for hits at 37.5 µM | 34,000 tested, under 10 active | AID 1259324, 2017;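 active = primary screen hit, no activity in plain HEK293 cells, and in GIRK2-only cells above 5% efficacy rising with concentration; inactive = the rest, including fluorescent compounds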;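 note: efficacy is normalized control-subtracted fluorescence 15 s after thallium addition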
Target sequence (P48051 whole entry, looked up): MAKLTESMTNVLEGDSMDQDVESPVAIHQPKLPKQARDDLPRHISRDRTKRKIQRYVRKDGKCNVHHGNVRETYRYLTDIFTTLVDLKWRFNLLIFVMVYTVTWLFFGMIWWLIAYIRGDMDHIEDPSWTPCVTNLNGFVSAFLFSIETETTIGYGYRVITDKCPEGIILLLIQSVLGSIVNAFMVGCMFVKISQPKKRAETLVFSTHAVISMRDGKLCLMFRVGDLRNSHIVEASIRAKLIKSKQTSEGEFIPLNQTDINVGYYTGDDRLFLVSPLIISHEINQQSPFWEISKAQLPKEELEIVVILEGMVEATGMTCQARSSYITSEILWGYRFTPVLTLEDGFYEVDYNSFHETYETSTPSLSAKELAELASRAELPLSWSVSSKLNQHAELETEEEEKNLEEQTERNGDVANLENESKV
Numbers without * were called inactive; i = inactive; / = no result given; + = active, no number.

SMILES	AMPAR-TARP mod	GIRK2 activator
CSc1ncccc1C(=O)N1CCC(CNC(=O)c2cc(Cl)cc(Cl)c2)CC1	i	i
CC(=O)N1CCc2c(sc(NC(=O)c3cccc(C)c3)c2-c2nc3ccccc3s2)C1	i	/
COc1ccc(NC(=O)c2sccc2N(C)S(=O)(=O)c2ccccc2)cc1OC	i	i
Cc1ccc(S(=O)(=O)N2CCCCC2CC(=O)NC2CCCCCC2)cc1 (centres undefined)	+	/
Cc1cccc(-c2ccc(/C=C3\C(=O)SC(=S)N3CCCC(=O)O)o2)c1	+	i
COc1ccc(CNC(=O)CSc2nc(-c3ccccc3)[nH]c2S(=O)(=O)c2ccccc2)cc1	i	i
COc1ccc(C2(CNS(=O)(=O)c3c(C)n[nH]c3C)CCCC2)cc1	+	i
CCCC(=O)Nc1ccc(O)c(C(=O)/C=C/c2ccc(C(=O)O)cc2)c1	i	/
O=C(NCCN1CCOCC1)c1ccc(Cl)c(S(=O)(=O)N2CCCCC2)c1	i	/
COc1ccc(-n2nc3c(c2NC(=O)C(=O)N2CCCC2)CSC3)cc1	+	i
CCOc1ccc(NC(=O)Cn2nc(SC)c(-c3nc(-c4ccc(OC)cc4)no3)c2N)cc1	i	i
O=C(NC1CCCCC1)N(CCCO)CC(O)Cn1c2ccccc2c2ccccc21 (centres undefined)	i	i
COc1ccc(-c2csc(NC(=O)c3ccc(SC(C)C)cc3)n2)c(OC)c1	+	/
O=C1Nc2ccccc2Oc2ccc(NS(=O)(=O)C3CCCCC3)cc21	+	/
O=C(Nc1c2c(nn1-c1cccc(Cl)c1)CS(=O)C2)C1CCCCC1 (centres undefined)	+	i
O=C(c1ccccc1F)N1CCC(CNC(=O)C2(c3ccc(F)cc3)CC2)CC1	i	i
CC(=O)Cc1nsc(NC(=O)c2cc(-c3ccc([N+](=O)[O-])cc3)oc2C)n1	+	i
COc1ccc(-c2ccc(=O)n(CCNS(=O)(=O)c3ccc(OC)cc3)n2)cc1	i	/
Cc1nc(C)c(C(=O)N2CCN(c3nc4c(C)c(C)ccc4s3)CC2)s1	i	i
CCOC(=O)C1CCCN(CC(O)COC23CC4CC(CC(C4)C2)C3)C1 (centres undefined)	/	i
O=C(Nc1nc2ccc([N+](=O)[O-])cc2s1)c1ccc(=O)n(Cc2c(F)cccc2Cl)c1	+	i
O=C(Nc1ccc2c(c1)OCO2)c1cc(N2C(=O)CCS2(=O)=O)ccc1Cl	i	i
COc1ccc(NC(=O)Oc2ccccc2)cc1N1CCCCC1=O	i	i
CCOC(=O)c1[nH]c(C)c(C(=O)N(CC)C2CCCCC2)c1C	i	/
O=C(Cc1cccc2ccccc12)NCC1CCN(C(=O)COc2ccccc2)CC1	+	i
SMILES	AMPAR-TARP mod	GIRK2 activator
O=C(Nc1ccc(OC(F)(F)F)cc1)c1ccc(=O)[nH]n1	i	i
CCOc1ccc2ccccc2c1C(=O)NC1CCCC(O)C1 (centres undefined)	+	i
COc1ccc(OC)c2sc(N(CCCN(C)C)C(=O)c3ccno3)nc12	/	i
Cc1cc(C)cc(OCCNC(=O)c2cccs2)c1	i	i
Cc1c(C)n2c3c(=O)n(CC(=O)OCc4ccccc4)c(=O)n(C)c3nc2n1C(C)C	i	i
O=S(=O)(c1ccc(OC(F)(F)F)cc1)N1CCN(CCn2cccn2)CC1	i	i
CCC(=O)Nn1cnc2c(cnn2C(C)(C)C)c1=O	i	/
COc1ccc(C(=O)Nc2sc3c(c2-c2nc4ccccc4s2)CCN(C(C)=O)C3)cc1OC	i	/
Cc1[nH]c(=O)nc(SCC(=O)NC2CCCC2)c1C#N	i	i
CCN(CC)CCn1c(C)cn2c3c(=O)n(CCc4ccccc4)c(=O)n(C)c3nc12	+	i
O=S(=O)(c1ccc2c(c1)CCCC2)N1CCCSCC1CN1CCOCC1 (centres undefined)	/	i
CC(C)CCN1C(=O)C(C)(C)COc2cc(NC(=O)COc3ccccc3)ccc21	i	/
CCN(CC)S(=O)(=O)c1ccc(C(=O)Nc2cc(-c3cccs3)nn2CCO)cc1	+	i
CC(C)c1ccc(OCC(=O)N2CCN(c3ccc4nncn4n3)CC2)cc1	i	i
CCCc1nnc2c(=O)n(-c3cc(C)cc(C)c3)ccn12	+	i
O=[N+]([O-])c1ccc(NS(=O)(=O)c2ccc3ccccc3c2)cc1	+	/
CCOC(=O)Cn1c(-c2ccccc2)cn2c3c(=O)n(C)c(=O)n(C)c3nc12	i	/
O=[N+]([O-])c1ccc(O)c(/C=C/c2ccc3cccc(O)c3n2)c1	i	/
COc1ccc(NC(=O)CSc2nc(-c3ccc(C)cc3)c3ccccc3n2)c(OC)c1	+	i
Cc1cccc(Nc2ccc(N3CCN(C(=O)C4CCCO4)CC3)nn2)n1 (centres undefined)	/	i
